In the supplement of paper PMC13380429:

Tested on: Vero E6 infected with SARS-CoV-2
Experiment: inhibition of SARS-CoV-2 cytopathic effect; higher = more antiviral protection, active = above 15
Details: 48 h

Measured: inhibition of SARS-CoV-2 cytopathic effect

CC(C)C[C@H](NC(=O)[C@H](CCCCN)NC(=O)[C@H](CCCNC(=N)N)NC(=O)[C@H](C)NC(=O)[C@H](CO)NC(=O)[C@H](CCCCN)NC(=O)[C@H](CCCNC(=N)N)NC(=O)[C@H](C)NC(=O)CNC(=O)[C@@H](NC(=O)[C@H](Cc1ccccc1)NC(=O)CNC(=O)CNC(=O)[C@@H](N)Cc1ccccc1)[C@@H](C)O)C(=O)N[C@@H](C)C(=O)N[C@@H](CC(N)=O)C(=O)N[C@@H](CCC(N)=O)C(=O)O [orphanin-fq]
inactive: 1 nM 1.63% | 8.33 nM -0.61% | 100 nM 0.09% | 833.33 nM 0.66% | 10000 nM 0.4%

C=C1/C(=C\C=C2/CCC[C@]3(C)[C@@H]([C@H](C)CC[C@@H](O)C(C)C)CC[C@@H]23)C[C@@H](O)C[C@@H]1O [tacalcitol]
inactive: 1 nM -1.15% | 8.33 nM -0.65% | 100 nM 1.63% | 833.33 nM 1.18% | 10000 nM 1.31%

COc1cc2c(N3CCN(C(=O)Nc4ccc(OC(C)C)cc4)CC3)ncnc2cc1OCCCN1CCCCC1 [tandutinib]
inactive: 1 nM -3.74% | 8.33 nM -4.22% | 100 nM -2.54% | 833.33 nM 0.88% | 10000 nM 0.92%
